Rows were chosen to be rich in hits. Some 12% of all compounds tested hit in one or more screens of this group.
ROMK primary: modulates human ROMK potassium channel activity. B-score at 10 µM. P48048. Tet-inducible ROMK, thallium flux fluorescence; actives lie on both sides. 2% of 130,000 active;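 active means signal ratio slope over the read window, or its plate-corrected B-score, at least 3 SD from the plate mean, either direction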;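 further: B-score of the F/F0 ratio slope over 7 to 12 s after thallium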
Calpain2 inh: inhibitors of pig calpain II | purified calpain II, fluorogenic peptide substrate, 30 min | inhibition, % at 16 µM | 0.37% of 220,000 active | AID 1236;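 active means inhibition above about 50%, limit read from the data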
KCC2 mod: KCC2 (human) Cl- transport modulation; Q9H2X9; KCC2 cells, thallium flux FluoZin-2 fluorescence; B-score of Tl+ flux slope (higher = more flux/activation; lower = inhibition) at 10 µM; 2.2% of 190,000 active; AID 1456;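 active means thallium flux slope and its plate-corrected score both differing from the plate sample mean at a set confidence after two filtering rounds, in either direction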;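 further: slope of fluorescence scaled to starting intensity during 10 to 20 s after thallium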
Lmaj promast: Leishmania major promastigote growth inhibition; Leishmania major promastigotes, resazurin fluorescence viability; inhibition, % at 10 µM; 9% of 200,000 active; AID 1063; in the data active means inhibition above about 50%;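 further: promastigotes grown with compound for 44 hours at 28 °C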
WT yeast gro inh: growth inhibition of WT yeast, mitochondrial fusion screen. mitochondrial fusion phenotypic screen, WT strain. inhibition, % at 10 µM. 2.1% of 190,000 active. AID 1362; in the data active means inhibition above about 58%; tested in S. cerevisiae
KCC2 secondary: KCC2 (human) modulation, secondary assay | shares compounds with KCC2 mod | HEK293-KCC2, thallium flux, FluoZin2 fluorescence; hits give high values | normalised thallium flux (F/F0 slope) at 10 µM | 15% of 3,700 active | AID 1713;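 active means thallium flux slope above the same plate's solvent-only control mean plus 3 SD; inconclusive means the two replicate wells disagree; inactive means no significant difference from solvent-only control wells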
KCC2 bumet counter: thallium flux persisting under bumetanide in KCC2 cells, counter-screen secondary assay; shares compounds with KCC2 mod; HEK293-KCC2 + bumetanide/ouabain, thallium flux FluoZin2; hits give high values; normalized thallium flux at 10 µM; 49% of 3,700 active; AID 1714;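 active means thallium entry rate above the same plate's blocked-transporter control wells by more than 3 SD; inconclusive means the two repeat wells disagree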;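 further: raw slope of fluorescence over initial fluorescence between 10 and 20 s after thallium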
KCC2 sec2: KCC2 (human) modulation, second secondary assay | shares compounds with KCC2 mod | HEK293-KCC2, thallium flux FluoZin2 fluorescence; actives lie on both sides; F/F0 rise rate, 10–20 s post-thallium | 23% of 3,700 active | AID 1715 | normalized thallium flux at 10 µM;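 active means thallium flux slope more than 3 SD above or below the plate's solvent-only control mean, mostly below; inconclusive means the two repeat wells disagreed; inactive means no significant shift from solvent-only controls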;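 further: raw slope with 0.1% DMSO as baseline and bumetanide as block control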
HEK293 Tl flux: counter-screen for KCC2 modulators: effect in parental HEK293 cells; shares compounds with KCC2 mod; thallium flux FluoZin2, ouabain; baseline-ratio fluorescence slope, 10–20 s after thallium; thallium flux rate (normalised fluorescence) at 10 µM; 46% of 3,700 active;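 active means thallium flux rate significantly above the same plate's solvent-only control wells, beyond their mean plus 3 SD; inconclusive means the two replicate wells gave conflicting results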
KCC2 ouabain: modulates human KCC2 on retest with ouabain. shares compounds with KCC2 mod. HEK293-KCC2, thallium flux FluoZin2 fluorescence; bidirectional: low = inhibitor, high = activator. raw Tl+ flux slope (below DMSO = inhibition, above = activation) at 10 µM. 48% of 3,700 active. AID 1717;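 active means thallium flux slope beyond 3 SD from same-plate DMSO control mean in most replicates, usually higher, sometimes lower; inconclusive means repeat tests gave conflicting results; inactive means no significant difference from controls in most replicates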;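 further: slope of initial-normalized fluorescence between seconds 10 and 20 after thallium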
HEK counter2: parental HEK flux effect, counter-screen 2; shares compounds with KCC2 mod; HEK293 parental, thallium flux FluoZin-2 fluorescence slope; thallium flux slope at 10 µM; 33% of 3,700 active;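 active means thallium flux slope above the same plate's solvent-control mean plus 3 SD in both duplicate wells; inconclusive means duplicate wells that disagreed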;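 further: run without ouabain in cells lacking the KCC2 cotransporter; slope of fluorescence scaled to its starting value between 10 and 20 s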
An asterisk follows results filed as active; ? = inconclusive; / = no result given.

SMILES	ROMK primary	Calpain2 inh	KCC2 mod	Lmaj promast	WT yeast gro inh	KCC2 secondary	KCC2 bumet counter	KCC2 sec2	HEK293 Tl flux	KCC2 ouabain	HEK counter2
CC(=O)c1c(C)n(CC(=O)NCc2ccco2)c2ccccc12	-0.00981	7.9	-0.278	1.2	-7.5	/	/	/	/	/	/
O=S(=O)(NC1CCCC1)c1cccc(S(=O)(=O)N2CCC(n3nnc4ccccc43)CC2)c1	0.762	-120.7	/	2.4	9.2	0.0178	0.00475	?	0.00666	0.0133	0.00997
CCOC(=O)CSc1nc2sc(C)c(C)c2c(=O)n1C	/	-4.5	-0.169	-1.4	-6.3	/	/	/	/	/	/
CCc1cccc(NC(=O)c2ccc3c(=O)n4c(nc3c2)CCCCC4)c1	-0.28	35.3	-2.59	/	/	/	/	/	/	/	/
Cc1cc(=O)n2[nH]c(C)c(-c3ccccc3)c2n1	/	-3.0	-0.0452	-5.6	-3.4	/	/	/	/	/	/
COc1cc(OC)c(C2=NOC(C(=O)N3CCc4ccccc4C3)C2)cc1Cl (configuration not stated)	/	-2.2	-3.15*	2.1	23.2	0.00571	0.00385	0.0237*	0.00741	?	0.00918
CCCCNC(=S)N/N=C/c1cc(C)ccc1C	0.497	16.3	4.3*	-3.6	66.5*	?	0.0091*	0.0353	0.0122*	?	0.0141*
Cc1onc(-c2ccccc2)c1CNC(=O)C1COc2ccccc2O1 (configuration not stated)	/	18.1	/	/	/	/	/	/	/	/	/
Cc1cc(C)c(NC(=O)CN(c2ccccc2)S(=O)(=O)N(C)C)c(C)c1	0.00741	-25.1	5.18*	-2.0	-13.7	0.00919	0.00523	0.0344	0.00693	0.0214	0.01
O=C(c1ccc(COc2ccccc2Br)o1)N1CCCCCC1	-2.57	-27.6	/	-2.5	36.2	0.00553	0.0033*	?	0.00626*	0.0161*	?
CCOc1nc(-c2ccncc2)nc2ccccc12	-0.829	26.3	-1.16	5.6	18.8	0.00702	0.00404	?	0.00634	0.0165	0.00957
COc1ccc2c(c1)O[C@@H](c1cccc(C(F)(F)F)c1)[C@H](OC(=O)NCCc1ccc(OC)c(OC)c1)C2=O	0.447	-17.9	38.1*	3.8	-8.9	0.00667	0.0277*	?	0.0294*	0.0369*	0.0217*
CC(=O)Nc1ccc(S(=O)(=O)NCCOc2ccc(Cl)cc2C)cc1	1.05	9.6	-1.52	-0.5	20.7	/	/	/	/	/	/
COc1ccc([N+](=O)[O-])cc1NC(=O)N(C)Cc1ccco1	/	-10.3	-1.61	/	/	/	/	/	/	/	/
O=C(Nc1nnc(-c2ccccc2Cl)o1)c1cc2cc([N+](=O)[O-])ccc2s1	0.486	-38.0	6.56*	47.1	20.9	0.00549	0.0147*	0.0344	0.0163*	?	0.0166*
CCCCCCOC(=O)C(C#N)c1nc2ccccc2nc1N1CCCCC1 (configuration not stated)	/	-61.4	1.46	27.2	35.2	/	/	/	/	/	/
C=CCN(CC=C)C(=S)NCCc1ccc(OC)c(OC)c1	/	17.6	-0.589	-3.9	0.5	/	/	/	/	/	/
Cc1nc2nc(-c3ccc(Cl)cc3)cn2nc1C	-0.261	-467.0	/	-6.1	-4.9	0.00858	0.00573	0.0311	0.00872	0.0186	0.0118
CCCCCC(=O)Cc1cc(O)cc2c1C(=O)Oc1cc(O)c(C(=O)O)c(CCCCC)c1O2	/	27.1	-1.56*	/	/	?	0.00459	0.0255*	0.00797	?	0.0106
COc1ccc(C(=O)NNC(=O)C(=O)Nc2ccc(C)c(Cl)c2)cc1	0.105	-38.5	47.5*	33.1	-13.8	0.0104*	0.0672*	0.0536*	0.0572*	0.0601*	0.0513*
Cc1ccc(CNC(=S)NCc2ccncc2)cc1	0.303	-19.8	0.844	-8.9	4.4	/	/	/	/	/	/
O=C(COc1ccccc1)NC(=S)Nc1ccc(Br)cn1	/	-23.8	85*	/	/	0.00708	0.045*	0.0484*	0.0532*	0.0519*	0.0409*
COc1ccc(C(=O)NC(=S)NCc2ccccc2)cc1	1.17	21.6	-3.04*	-7.0	6.2	0.00711	0.00765*	0.029	0.00847	0.0195	0.0111
Cc1cc(=O)[nH]c(SCC(=O)Nc2nc(-c3ccccc3)cs2)n1	/	-31.5	-7.13*	-10.8	-12.9	0.00791	0.00626	0.0338	0.0038	0.0147*	0.0114
CCC(Cc1ccccc1)n1c(=S)[nH]c2ccccc2c1=O (configuration not stated)	-0.242	33.0	50.2*	18.4	15.8	0.0192*	0.15*	0.0353	0.0594*	0.0876*	0.0166*
SMILES	ROMK primary	Calpain2 inh	KCC2 mod	Lmaj promast	WT yeast gro inh	KCC2 secondary	KCC2 bumet counter	KCC2 sec2	HEK293 Tl flux	KCC2 ouabain	HEK counter2
O=C(/C=C/c1ccccc1)NC1CC2CCCC(C1)N2Cc1ccccc1 (configuration not stated)	/	-7.2	0.457	/	/	/	/	/	/	/	/
COc1ccccc1NC(=O)C1CC(=O)OC1c1ccccc1 (configuration not stated)	/	19.0	-0.48	-6.2	-7.3	/	/	/	/	/	/
COc1ccc(C(C)(C)C)cc1NC(=O)Cn1cnnn1	-0.487	11.1	0.608	-16.4	0.8	/	/	/	/	/	/
CS(=O)(=O)N(CC(=O)Nc1ccc(S(=O)(=O)N2CCCC2)cc1)c1cccc(F)c1	/	-18.4	0.225	/	/	/	/	/	/	/	/
Cc1cc(C(C)(C)C)ccc1OCCN1CCCC1	0	-8.3	/	95.9*	38.8	0.00869	0.00602	0.0292	0.00674	0.0204	?
Cc1cc(Cl)ccc1Oc1ccccc1C(=O)CC#N	-0.71	-36.6	-5.51*	18.2	45.3	0.00641	0.00481	?	0.00648	?	0.00929
O=c1cc(-c2ccccc2)nc2nc(SCc3ccccc3)[nH]n12	0.674	-8.0	/	-0.8	-1.2	0.00897	0.00675	0.0292	0.0073	0.0148*	0.0099
S=c1[nH]nc(-c2ccc(Cl)cc2Cl)n1Cc1ccccc1	0.19	28.6	8.95*	-4.5	50.9	0.00593	0.0388*	?	0.0206*	0.0335*	0.0231*
COc1ccccc1-c1nc(C#N)c(N2CCC(Cc3ccccc3)CC2)o1	-0.275	-41.3	/	-1.5	2.1	0.00917	0.00599	?	0.0083	0.0191*	0.0112
CCOC(=O)N1CCC(NC(=O)c2ccccc2C(=O)O)CC1	-0.446	-7.7	-0.0419	/	/	/	/	/	/	/	/
CCc1ccc(NC(=O)c2c(Cl)nc(C)c(Cl)c2C)cc1	0.281	7.4	-4.23*	-0.5	4.1	0.00537	0.00533	0.0251*	?	0.0158*	0.012
Cc1cc(/C=C2\NC(=S)N(C)C2=O)ccc1N1CCCC1	-0.604	4.1	6.43*	12.7	31.6	0.00724	0.0118*	?	?	0.0162	0.0103
COc1cccc(NC(=O)C(c2ccccc2)N2CCNC(=O)C2)c1 (configuration not stated)	0.248	33.9	0.0848	1.6	2.7	/	/	/	/	/	/
O=C(CSc1ccccn1)Nc1cccc(NC(=O)CSc2ccccn2)n1	1.25	-7.1	/	-1.6	1.4	?	?	0.0319	0.00698	0.0205	0.0101
COc1ccc(NC(=O)C(Cc2ccccc2)n2cccc2)c(OC)c1 (configuration not stated)	/	17.6	-1.37	/	/	/	/	/	/	/	/

High-throughput results as filed in PubChem.
